Results taken from the supplement of paper PMC10849652.
Of roughly 8,800 targets only a part is listed; those with a hit were picked by preference. About 0.5% of all pairs of compound and target were hits. Values without a mark were called inactive.

Columns and labels:
Test in all cases: log2 fold change, soluble protein after heating vs DMSO (PISA); higher = thermal stabilisation; K562 lysate, 10 uM; active = over 0.2 and 3.5 SD of the protein, either way, in both replicates (recomputed)
nilotinib = compound: Cc1cn(-c2cc(NC(=O)c3ccc(C)c(Nc4nccc(-c5cccnc5)n4)c3)cc(C(F)(F)F)c2)cn1 [nilotinib]
In short: (§1)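 Pellets of K562 cells were dounce-homogenised in PBS pH 7.4 with 1 mM MgCl2, and the crude extract was held at 1 mg/mL protein for a 30 min treatment with 10 μM compound. Aliquots were heated for 3 min over 48°C-58°C and pooled before NP-40 was added to 0.5% at 4°C. The supernatant from 21,000xg for 90 min was quantified by TMTpro 16plex LC-MS/MS with channel sums equalised. Values are reported from duplicates as log-two fold change in thermal stability relative to solvent controls.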

[1] = compound: Cc1nc(Nc2n[nH]c3c2CN(C(=O)N[C@H](CN(C)C)c2ccccc2)C3(C)C)c2sccc2n1
In short: as §1

dasatinib = compound: Cc1nc(Nc2ncc(C(=O)Nc3c(C)cccc3Cl)s2)cc(N2CCN(CCO)CC2)n1 [dasatinib]
In short: as §1

[2] = compound: Cc1ncc(-c2ccnc(Nc3ccc(S(C)(=O)=O)cc3)n2)n1C(C)C
In short: as §1

[3] = compound: Cn1cc(-c2ccc3c(c2)CCN3C(=O)Cc2cccc(C(F)(F)F)c2)c2c(N)ncnc21
In short: as §1

quisinostat = compound: Cn1cc(CNCC2CCN(c3ncc(C(=O)NO)cn3)CC2)c2ccccc21 [quisinostat]
In short: as §1

tipifarnib = compound: Cn1cncc1[C@@](N)(c1ccc(Cl)cc1)c1ccc2c(c1)c(-c1cccc(Cl)c1)cc(=O)n2C [tipifarnib]
In short: as §1

[4] = compound: NC(=O)Nc1cc(-c2cccc(F)c2)sc1C(=O)N[C@H]1CCCNC1
In short: as §1

[5] = compound: NC(=O)c1cnc(N[C@@H]2CCCC[C@@H]2N)nc1Nc1cccc(-n2nccn2)c1
In short: as §1

[6] = compound: NC1(c2ccc(-c3nc4ccn5c(=O)[nH]nc5c4cc3-c3ccccc3)cc2)CCC1
In short: as §1

Sequence of UniProt P28331 (P28331 whole entry, looked up): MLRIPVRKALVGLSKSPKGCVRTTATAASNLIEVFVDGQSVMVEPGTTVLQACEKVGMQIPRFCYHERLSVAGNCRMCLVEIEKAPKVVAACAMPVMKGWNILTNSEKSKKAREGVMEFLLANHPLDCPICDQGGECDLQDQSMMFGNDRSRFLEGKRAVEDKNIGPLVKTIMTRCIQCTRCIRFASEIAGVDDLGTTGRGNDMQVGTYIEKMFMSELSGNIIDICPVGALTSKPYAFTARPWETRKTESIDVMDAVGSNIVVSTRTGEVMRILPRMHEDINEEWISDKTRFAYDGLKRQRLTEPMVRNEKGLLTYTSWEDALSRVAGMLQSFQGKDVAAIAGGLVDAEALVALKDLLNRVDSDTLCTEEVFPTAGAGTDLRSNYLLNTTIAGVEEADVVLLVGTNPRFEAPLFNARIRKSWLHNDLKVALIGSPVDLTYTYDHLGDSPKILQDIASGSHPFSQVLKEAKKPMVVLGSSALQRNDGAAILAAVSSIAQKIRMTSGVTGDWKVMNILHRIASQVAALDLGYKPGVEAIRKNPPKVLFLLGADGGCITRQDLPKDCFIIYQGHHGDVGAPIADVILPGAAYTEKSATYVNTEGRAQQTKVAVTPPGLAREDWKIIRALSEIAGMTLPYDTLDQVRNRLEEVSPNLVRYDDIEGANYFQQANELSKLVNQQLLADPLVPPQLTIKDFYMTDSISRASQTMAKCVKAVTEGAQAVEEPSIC
Sequence of UniProt Q9H857 (Q9H857 whole entry, looked up): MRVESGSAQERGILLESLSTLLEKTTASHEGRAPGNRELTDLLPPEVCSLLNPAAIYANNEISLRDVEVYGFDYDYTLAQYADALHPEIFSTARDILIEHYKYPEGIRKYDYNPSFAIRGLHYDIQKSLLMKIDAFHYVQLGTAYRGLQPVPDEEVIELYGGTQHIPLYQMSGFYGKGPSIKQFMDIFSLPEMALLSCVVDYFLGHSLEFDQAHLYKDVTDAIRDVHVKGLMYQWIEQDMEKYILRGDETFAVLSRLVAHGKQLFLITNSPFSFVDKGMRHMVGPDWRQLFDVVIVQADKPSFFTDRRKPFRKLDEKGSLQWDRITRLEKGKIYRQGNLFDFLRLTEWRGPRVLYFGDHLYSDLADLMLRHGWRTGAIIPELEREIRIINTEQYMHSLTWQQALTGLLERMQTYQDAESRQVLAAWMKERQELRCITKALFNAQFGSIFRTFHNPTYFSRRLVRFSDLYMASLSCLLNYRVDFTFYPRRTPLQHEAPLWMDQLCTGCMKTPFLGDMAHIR
Sequence of UniProt Q8NC60 (Q8NC60 whole entry, looked up): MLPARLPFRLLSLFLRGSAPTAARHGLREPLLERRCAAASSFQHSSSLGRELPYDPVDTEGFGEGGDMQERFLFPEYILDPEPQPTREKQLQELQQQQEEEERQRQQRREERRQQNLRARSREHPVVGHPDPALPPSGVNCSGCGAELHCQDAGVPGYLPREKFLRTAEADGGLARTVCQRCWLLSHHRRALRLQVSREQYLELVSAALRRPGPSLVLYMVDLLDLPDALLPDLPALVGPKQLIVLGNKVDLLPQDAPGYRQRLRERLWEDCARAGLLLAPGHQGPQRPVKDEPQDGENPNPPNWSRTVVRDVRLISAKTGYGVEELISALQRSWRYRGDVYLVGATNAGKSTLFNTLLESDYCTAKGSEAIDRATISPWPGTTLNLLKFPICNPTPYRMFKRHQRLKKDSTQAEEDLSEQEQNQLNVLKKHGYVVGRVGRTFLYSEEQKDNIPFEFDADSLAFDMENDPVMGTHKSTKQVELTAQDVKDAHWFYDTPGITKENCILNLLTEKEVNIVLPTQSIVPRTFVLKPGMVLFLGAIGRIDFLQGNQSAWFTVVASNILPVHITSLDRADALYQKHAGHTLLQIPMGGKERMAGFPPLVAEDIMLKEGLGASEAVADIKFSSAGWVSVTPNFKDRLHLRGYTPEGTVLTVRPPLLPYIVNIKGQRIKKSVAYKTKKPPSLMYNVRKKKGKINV
Sequence of UniProt Q9Y5A7 (Q9Y5A7 whole entry, looked up): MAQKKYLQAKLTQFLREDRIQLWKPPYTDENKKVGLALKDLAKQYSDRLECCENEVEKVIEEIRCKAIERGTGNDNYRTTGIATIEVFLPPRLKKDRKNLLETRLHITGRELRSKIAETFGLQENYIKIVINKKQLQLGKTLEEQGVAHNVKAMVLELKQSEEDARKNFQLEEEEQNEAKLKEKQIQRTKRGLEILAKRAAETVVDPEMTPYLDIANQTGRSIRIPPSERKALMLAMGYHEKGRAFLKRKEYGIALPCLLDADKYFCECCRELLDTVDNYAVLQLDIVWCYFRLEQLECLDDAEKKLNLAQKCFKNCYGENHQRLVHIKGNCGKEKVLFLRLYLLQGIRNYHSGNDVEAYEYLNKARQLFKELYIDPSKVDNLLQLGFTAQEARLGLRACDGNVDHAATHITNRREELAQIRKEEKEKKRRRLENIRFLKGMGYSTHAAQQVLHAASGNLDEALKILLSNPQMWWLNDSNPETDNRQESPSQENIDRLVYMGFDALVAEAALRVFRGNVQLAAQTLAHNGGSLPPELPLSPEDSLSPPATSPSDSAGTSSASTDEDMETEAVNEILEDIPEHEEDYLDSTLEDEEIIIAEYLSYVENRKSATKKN
Sequence of UniProt Q9Y530 (Q9Y530 whole entry, looked up): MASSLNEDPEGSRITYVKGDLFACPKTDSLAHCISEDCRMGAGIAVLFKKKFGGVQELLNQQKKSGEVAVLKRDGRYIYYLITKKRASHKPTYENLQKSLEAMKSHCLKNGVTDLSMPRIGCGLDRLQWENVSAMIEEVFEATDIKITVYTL
Sequence of UniProt Q15233 (Q15233 whole entry, looked up): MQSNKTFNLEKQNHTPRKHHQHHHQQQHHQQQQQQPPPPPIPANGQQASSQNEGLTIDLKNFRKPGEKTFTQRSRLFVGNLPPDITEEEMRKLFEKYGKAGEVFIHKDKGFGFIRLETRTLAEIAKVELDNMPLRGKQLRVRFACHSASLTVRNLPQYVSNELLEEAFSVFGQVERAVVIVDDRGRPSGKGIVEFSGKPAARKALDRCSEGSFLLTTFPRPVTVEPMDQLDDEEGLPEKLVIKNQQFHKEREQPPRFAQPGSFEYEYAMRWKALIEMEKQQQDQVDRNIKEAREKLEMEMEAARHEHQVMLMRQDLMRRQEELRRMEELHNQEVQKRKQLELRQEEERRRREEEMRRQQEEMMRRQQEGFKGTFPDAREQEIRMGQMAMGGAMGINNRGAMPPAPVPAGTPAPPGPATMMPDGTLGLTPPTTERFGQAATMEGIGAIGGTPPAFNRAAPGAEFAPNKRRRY
Sequence of UniProt Q96KB5 (Q96KB5 whole entry, looked up): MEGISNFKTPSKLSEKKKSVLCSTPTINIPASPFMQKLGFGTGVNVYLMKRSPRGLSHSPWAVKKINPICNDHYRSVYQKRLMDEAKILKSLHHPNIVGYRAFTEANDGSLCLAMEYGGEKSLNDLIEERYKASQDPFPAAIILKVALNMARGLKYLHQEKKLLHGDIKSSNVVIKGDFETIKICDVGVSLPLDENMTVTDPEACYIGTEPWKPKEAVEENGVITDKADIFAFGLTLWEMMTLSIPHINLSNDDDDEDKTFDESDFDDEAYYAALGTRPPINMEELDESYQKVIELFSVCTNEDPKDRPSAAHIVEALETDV
Sequence of UniProt Q15021 (Q15021 whole entry, looked up): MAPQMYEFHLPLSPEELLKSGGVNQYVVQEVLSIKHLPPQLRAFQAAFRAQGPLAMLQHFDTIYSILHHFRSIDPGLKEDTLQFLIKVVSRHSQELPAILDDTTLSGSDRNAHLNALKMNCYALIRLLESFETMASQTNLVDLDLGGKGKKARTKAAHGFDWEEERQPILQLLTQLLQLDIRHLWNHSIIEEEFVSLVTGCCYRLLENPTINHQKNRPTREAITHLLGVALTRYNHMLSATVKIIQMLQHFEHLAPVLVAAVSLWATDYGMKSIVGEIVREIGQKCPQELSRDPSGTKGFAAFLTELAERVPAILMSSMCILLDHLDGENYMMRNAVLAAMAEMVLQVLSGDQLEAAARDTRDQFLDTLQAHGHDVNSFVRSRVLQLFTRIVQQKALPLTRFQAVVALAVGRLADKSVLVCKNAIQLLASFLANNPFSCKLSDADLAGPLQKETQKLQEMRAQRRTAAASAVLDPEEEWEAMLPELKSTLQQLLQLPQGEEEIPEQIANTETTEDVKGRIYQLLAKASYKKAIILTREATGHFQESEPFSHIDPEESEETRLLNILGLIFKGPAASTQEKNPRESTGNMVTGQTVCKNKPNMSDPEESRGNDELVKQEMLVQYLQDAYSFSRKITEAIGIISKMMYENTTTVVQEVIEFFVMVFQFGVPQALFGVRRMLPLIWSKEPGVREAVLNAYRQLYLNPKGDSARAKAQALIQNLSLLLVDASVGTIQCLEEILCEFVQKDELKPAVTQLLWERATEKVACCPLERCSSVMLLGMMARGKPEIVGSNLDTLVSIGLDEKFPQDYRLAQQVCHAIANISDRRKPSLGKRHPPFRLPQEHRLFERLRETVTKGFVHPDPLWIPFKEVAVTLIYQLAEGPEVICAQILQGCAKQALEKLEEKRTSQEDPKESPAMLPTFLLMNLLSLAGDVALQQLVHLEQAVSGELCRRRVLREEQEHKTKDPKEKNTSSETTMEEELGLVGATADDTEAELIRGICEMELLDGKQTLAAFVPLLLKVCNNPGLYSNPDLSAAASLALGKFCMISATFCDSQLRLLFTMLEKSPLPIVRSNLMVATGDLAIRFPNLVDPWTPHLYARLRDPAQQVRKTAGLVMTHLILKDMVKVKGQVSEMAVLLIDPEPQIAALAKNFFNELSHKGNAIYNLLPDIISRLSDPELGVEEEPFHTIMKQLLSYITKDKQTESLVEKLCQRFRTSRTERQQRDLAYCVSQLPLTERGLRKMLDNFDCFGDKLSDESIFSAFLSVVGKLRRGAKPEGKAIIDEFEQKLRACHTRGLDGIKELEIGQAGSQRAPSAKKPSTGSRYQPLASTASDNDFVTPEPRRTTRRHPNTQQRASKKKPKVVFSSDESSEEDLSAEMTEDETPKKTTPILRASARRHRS
Sequence of UniProt Q15843 (Q15843 whole entry, looked up): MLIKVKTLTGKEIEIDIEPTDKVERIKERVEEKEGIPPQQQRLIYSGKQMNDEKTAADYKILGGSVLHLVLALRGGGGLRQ

| Target | log2 fold change (nilotinib) | log2 fold change [1] | log2 fold change (dasatinib) | log2 fold change [2] | log2 fold change [3] | log2 fold change (quisinostat) | log2 fold change (tipifarnib) | log2 fold change [4] | log2 fold change [5] | log2 fold change [6] |
| --- | --- | --- | --- | --- | --- | --- | --- | --- | --- | --- |
| NFATC4 isoform 2 (UniProt Q14934) | -0.046 | -0.018 | 0.055 | 0.04 | -0.041 | -0.07 | -0.066 | 0.01 | -0.017 |  |
| NBEAL2 (UniProt Q6ZNJ1) | 0.031 | -0.008 | -0.069 | 0.036 | 0.029 | -0.077 | -0.017 | 0.033 | 0.014 | 0.06 |
| NCAPH (UniProt Q15003) | -0.033 | 0 | -0.03 | -0.017 | -0.017 | 0.005 | 0.023 | 0.013 | 0.006 | -0.017 |
| NLRP2 (UniProt Q9NX02) | -0.002 | 0.013 | -0.019 | 0.007 | 0.032 | -0.031 | -0.008 | 0.013 | 0.003 | 0.026 |
| NELFA (UniProt Q9H3P2) | -0.018 | -0.01 | -0.064 | -0.02 | -0.009 | -0.007 | 0.024 | 0.03 | 0.048 | -0.014 |
| MYO9A isoform 4 (UniProt B2RTY4) | 0.059 | -0.044 | -0.176 | 0 | 0.052 | -0.074 | -0.005 | 0.112 | 0.039 | -0.112 |
| OSBP (UniProt P22059) | -0.073 | 0.005 | -0.221 (active) | -0.015 | -0.011 | 0 | 0.042 | 0.012 | 0.031 | 0.04 |
| MTA2 (UniProt O94776) | 0.001 | 0.017 | -0.019 | -0.011 | 0.046 | -0.062 | -0.007 | 0.03 | -0.002 | 0.001 |
| MSH2 (UniProt P43246) | -0.005 | -0.008 | -0.038 | -0.01 | 0.01 | -0.08 | 0.004 | 0.046 | 0.016 | -0.017 |
| ORC3 isoform 2 (UniProt Q9UBD5) | -0.014 | 0 | -0.084 | -0.014 | -0.012 | -0.038 | -0.014 | 0.099 | 0.027 | -0.079 |
| NT5DC2 isoform 2 (UniProt Q9H857) | 0.025 | -0.041 | 0.067 | 0.029 | -0.027 | -0.002 | -0.027 | -0.002 | 0.06 | -0.011 |
| NACC1 (UniProt Q96RE7) | -0.013 | 0.031 | -0.006 | -0.007 | 0.022 | -0.024 | -0.008 | -0.04 | 0.022 | 0.015 |
| NOC2L (UniProt Q9Y3T9) | 0.027 | 0.022 | -0.03 | -0.046 | -0.052 | -0.082 | -0.087 | 0.058 | 0.014 | -0.019 |
| MTCH2 (UniProt Q9Y6C9) | 0.044 | -0.005 | 0 | -0.014 | -0.024 | -0.104 | 0.018 | 0 | -0.027 | 0.001 |
| MYH11 isoform 2 (UniProt P35749) | -0.072 | -0.022 | -0.043 | -0.011 | 0.014 | 0.099 | -0.045 | -0.029 | 0.013 | -0.032 |
| NTPCR (UniProt Q9BSD7) | 0.019 | -0.01 | -0.061 | 0.056 | 0.032 | -0.088 | 0.003 | 0.028 | 0.017 | -0.027 |
| NEDD8 (UniProt Q15843) | 0.004 | -0.073 | 0.027 | 0.103 | -0.034 | 0.034 | 0.066 | -0.038 | -0.057 | 0.018 |
| NONO (UniProt Q15233) | -0.007 | -0.011 | -0.047 | 0.007 | 0.012 | -0.004 | -0.007 | 0.022 | 0.008 | -0.013 |
| NDUFS1 isoform 2 (UniProt P28331) | 0.005 | -0.001 | 0.013 | -0.021 | 0.009 | 0.112 | -0.002 | -0.018 | 0.003 | 0.006 |
| NCAPD2 (UniProt Q15021) | 0.006 | 0.01 | -0.037 | -0.001 | 0.031 | -0.064 | -0.019 | 0.044 | 0.003 | -0.009 |
| PBK (UniProt Q96KB5) | -0.01 | 0.006 | -0.035 | 0.017 | 0.017 | -0.02 | 0.033 | 0.032 | 0.017 | 0.024 |
| NOA1 (UniProt Q8NC60) | -0.041 | -0.012 | -0.05 | -0.011 | -0.036 | -0.089 | -0.027 | 0.059 | 0.04 | -0.001 |
| MSH6 (UniProt P52701) | -0.005 | 0.011 | -0.073 | -0.002 | 0.03 | -0.091 | -0.009 | 0.072 | 0.006 | -0.045 |
| NUB1 (UniProt Q9Y5A7) | -0.021 | 0.025 | -0.03 | 0.028 | 0.014 | 0.035 | 0.003 | 0.018 | 0.004 | -0.002 |
| PAK4 (UniProt O96013) | -0.015 | 0.71 (active) | 0.141 | 0.264 | -0.081 | -0.269 | -0.016 | 0.9 (active) | 0.473 | 0.257 |
| MRPS12 (UniProt O15235) | -0.026 | 0.061 | -0.104 | -0.041 | -0.007 | -0.051 | -0.012 | 0.01 | 0.018 | 0.063 |
| NOB1 (UniProt Q9ULX3) | 0.018 | -0.026 | 0.004 | -0.066 | 0.044 | 0.041 | 0 | 0.043 | -0.018 | 0.058 |
| OARD1 (UniProt Q9Y530) | 0.015 | 0.016 | -0.031 | 0.005 | 0.071 | -0.004 | -0.014 | 0.036 | -0.009 | -0.006 |
| NAA30 (UniProt Q147X3) | -0.036 | 0.019 | -0.042 | 0.059 | -0.005 | 0.032 | -0.097 | 0.001 | -0.018 | 0.041 |
| NUP93 (UniProt Q8N1F7) | -0.02 | 0.001 | -0.098 | -0.006 | 0.031 | 0.037 | -0.04 | 0.021 | 0.018 | -0.005 |
